# The supplement of paper PMC3414501
# Structures can show the parent of a compound that is named as a salt. Values without a mark were called inactive.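 Rule for the calls: active = score above 5; some higher scores were not called.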
# Tested on: S. cerevisiae SK1 pCDA2-eGFP (USY613), sporulating
# Assay: CDA2-GFP sporulation assay sensitivity score (z-score vs DMSO controls); higher = stronger inhibition of sporulation, active = hit call of the paper
row,SMILES,CDA2-GFP sporulation assay sensitivity score
1,"COc1ccc2[nH]c([S+]([O-])Cc3ncc(C)c(OC)c3C)nc2c1 (centres undefined) [Esomeprazole mg] (stock concentration (mM, diluted 1:100): 4.8)",3.2
2,"CCOC(=O)O[C@]1(C(=O)OCCl)CC[C@H]2[C@@H]3CCC4=CC(=O)C=C[C@]4(C)[C@H]3[C@@H](O)C[C@@]21C [Loteprednol etabonate] (stock concentration (mM, diluted 1:100): 10)",0
3,"COc1ccccc1N1CCN(CCCNc2cc(=O)n(C)c(=O)n2C)CC1 [Urapidil hydrochloride] (stock concentration (mM, diluted 1:100): 10)",1.04
4,"COc1ccc(-c2cc(=O)c3c(OC)c(OC)c(OC)c(OC)c3o2)cc1OC [Nobiletin] (stock concentration (mM, diluted 1:100): 10)",5.43
5,"CCN1CCC[C@H]1CNC(=O)c1cc(S(N)(=O)=O)ccc1OC [Levosulpiride] (stock concentration (mM, diluted 1:100): 10)",0.11
6,"C[C@@H](O)[C@H]1C(=O)N2C(C(=O)O)=C(S[C@@H]3CN[C@H](C(=O)N(C)C)C3)[C@H](C)[C@H]12 [Meropenem] (stock concentration (mM, diluted 1:100): 11.4)",-2.33
7,"Clc1ccc2c(c1)CCc1cccnc1C2=C1CCNCC1 [Desloratadine] (stock concentration (mM, diluted 1:100): 10)",8.67
8,"Cc1nc2n(c(=O)c1CCN1CCC(c3noc4cc(F)ccc34)CC1)CCCC2 [Risperidone] (stock concentration (mM, diluted 1:100): 10)",-0.4
9,"C[C@H]1O[C@H](O[C@H]2[C@H](O)[C@@H](O)[C@@H](O[C@H]3[C@H](O)[C@@H](O)C(O)O[C@@H]3CO)O[C@@H]2CO)[C@H](O)[C@@H](O)[C@@H]1N[C@H]1C=C(CO)[C@@H](O)[C@H](O)[C@H]1O (some centres undefined) [Acarbose] (stock concentration (mM, diluted 1:100): 10)",0.28
10,"NC(=O)c1cccnc1 [Nicotinamide] (stock concentration (mM, diluted 1:100): 10)",4.17
11,"CC(COc1ccccc1Cc1ccccc1)N1CCCCC1 (centres undefined) [Benproperine phosphate] (stock concentration (mM, diluted 1:100): 10)",0.55
12,"Oc1ccc(C2CNCCc3c2cc(O)c(O)c3Cl)cc1 (centres undefined) [Fenoldopam mesylate] (stock concentration (mM, diluted 1:100): 7.7)",-0.81
13,"O=C(c1ccc(F)cc1)C1CCN(CCn2c(=S)[nH]c3ccccc3c2=O)CC1 [Altanserin] (stock concentration (mM, diluted 1:100): 10)",2.43
14,"C[C@]12CCC(=O)C=C1CC[C@@H]1[C@@H]2C(=O)C[C@@]2(C)[C@H]1CC[C@]2(O)C(=O)CO [Cortisone] (stock concentration (mM, diluted 1:100): 10)",2.53
15,"COc1cc(N)c(Cl)cc1C(=O)NC1CCN(CCCOc2ccc(F)cc2)CC1OC (centres undefined) [Cisapride] (stock concentration (mM, diluted 1:100): 10.5)",0.78
16,"CCOC(=O)C1=C(C)NC(C)=C(C(=O)OCC)C1c1ccccc1/C=C/C(=O)OC(C)(C)C [Lacidipine] (stock concentration (mM, diluted 1:100): 10)",6.44
17,"COc1ccc(CC2c3cc(OC)c(OC)cc3CC[N+]2(C)CCC(=O)OCCCCCOC(=O)CC[N+]2(C)CCc3cc(OC)c(OC)cc3C2Cc2ccc(OC)c(OC)c2)cc1OC (centres undefined) [Atracurium besylate] (stock concentration (mM, diluted 1:100): 10)",17.9 (active)
18,"C#C[C@]1(O)CC[C@H]2[C@@H]3[C@H](C)CC4=C(CCC(=O)C4)[C@H]3CC[C@@]21C [Tibolone] (stock concentration (mM, diluted 1:100): 10)",5.97
19,"CC1CCN(CCCC(=O)c2ccc(F)cc2)CC1 [Metylperon] (stock concentration (mM, diluted 1:100): 10)",4.44
